Bioassay records as filed in PubChem BioAssay.
C-LANA FP: inhibitors of KSHV C-LANA binding to DNA, primary screen, biochemical, fluorescence polarization, FAM-LBS DNA, MBP-C-LANA, single point | hit rate 0.078% among 340,000 | inhibition, % at 9 µM | Kaposi's sarcoma herpesvirus LANA C-terminal domain (residues 932-1162) DNA binding | AID 504423, 2011;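 active = highest replicate inhibition at or above 60% at 9 µM, even if other replicates fall short; inactive = all replicates below 60% inhibition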
cardiac RTF act: cardiac RTF calcium sensitivity activators, primary screen, biochemical, IANBD-TnC fluorescence, EC20 calcium; AID 493008, 2010; IANBD-labeled TnC RTF fluorescence at EC20 calcium; 0% EC20 calcium, 100% full calcium; activation, % at 7.2 µM; Troponin I, cardiac muscle (Homo sapiens) + Troponin T, cardiac muscle (Homo sapiens) + …; hit rate 0.24% among 340,000;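 active = activation above the mean over all tested compounds plus 3 SD, cut at about 30% in these data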;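 also: rise in fluorescence read as greater calcium sensitivity of cardiac thin filaments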
Keap1-Nrf2 PPI: Keap1-Nrf2 protein-protein interaction inhibitors, primary screen, biochemical, fluorescence polarization, single point | Keap1 Kelch-Nrf2 peptide fluorescence polarization, 1536-well | inhibition, % at 9.4 µM | hit rate 0.15% among 340,000; in the data active = inhibition above about 12%;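 also: human Keap1 Kelch domain with fluorescein labeled Nrf2 9mer peptide probe; higher means more block of Keap1 binding to Nrf2 peptide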
Target sequence (Q14145 whole entry, looked up, the tested form may be a part): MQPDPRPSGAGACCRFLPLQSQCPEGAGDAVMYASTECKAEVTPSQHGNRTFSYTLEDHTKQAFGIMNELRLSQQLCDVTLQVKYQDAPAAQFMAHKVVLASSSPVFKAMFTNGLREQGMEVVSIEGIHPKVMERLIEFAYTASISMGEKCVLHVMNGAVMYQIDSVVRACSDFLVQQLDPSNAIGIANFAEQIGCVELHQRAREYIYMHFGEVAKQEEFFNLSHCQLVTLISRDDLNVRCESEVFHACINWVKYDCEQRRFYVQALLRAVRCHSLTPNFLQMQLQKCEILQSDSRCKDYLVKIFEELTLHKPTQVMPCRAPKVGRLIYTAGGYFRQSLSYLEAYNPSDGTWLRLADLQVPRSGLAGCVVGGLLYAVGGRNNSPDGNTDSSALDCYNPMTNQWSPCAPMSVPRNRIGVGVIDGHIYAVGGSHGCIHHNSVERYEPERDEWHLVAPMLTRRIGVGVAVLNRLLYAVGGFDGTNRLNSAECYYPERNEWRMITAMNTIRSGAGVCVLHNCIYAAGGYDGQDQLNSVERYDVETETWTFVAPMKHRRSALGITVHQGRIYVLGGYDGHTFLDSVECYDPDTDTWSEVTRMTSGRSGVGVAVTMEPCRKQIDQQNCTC
LANA-H2A inh: blockers of LANA interaction with H2A/H2B – biochemical, FP readout, HTS, primary screen. AID 2629, 2010. hit rate 0.6% among 320,000. inhibition, % (test concentration not listed). cell-free LANA-H2A/H2B peptide, fluorescence polarization. Protein LANA1 (Human herpesvirus 8 type P (isolate GK18)), Q9QR71; in the data active = inhibition mostly above about 10%, no sharp cut-off; inactive = mostly below about 6.7%
Cardiac RTF inh: cardiac RTF calcium sensitivity inhibitors, primary screen, biochemical, IANBD-TnC fluorescence, EC70 calcium; inhibition, % at 7.15 µM; hit rate 0.12% among 340,000; Troponin I, cardiac muscle (Homo sapiens) + Troponin T, cardiac muscle (Homo sapiens) + …; IANBD-labeled cardiac RTF, Ca2+ fluorescence;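 active = inhibition above the mean inhibition of all tested compounds plus 3 SD, cut at about 17% in these data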;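 also: assay run at fixed EC70 calcium of 1.6 mM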
eLon inh: inhibitors of E. coli Lon protease, primary screen, biochemical, fluorescence polarization; P0A9M0; purified E. coli Lon protease; inhibition, % at 7.94 µM; hit rate 0.42% among 360,000; in the data active = inhibition above about 13%, passing the limit was not always enough
eLon confirm: E. coli Lon protease inhibitor retest, confirmation, biochemical, fluorescence polarization; shares compounds with eLon inh; purified E. coli Lon; inhibition, % at 7.94 µM; hit rate 31% among 1,400; in the data active = inhibition above about 16%
Hits are given with their value; 0 = inactive; - = no result given. A selection: hits, their analogues and other compounds. The true share with any hit is near 1.3%.

SMILES	C-LANA FP	cardiac RTF act	Keap1-Nrf2 PPI	LANA-H2A inh	Cardiac RTF inh	eLon inh	eLon confirm
COc1cc(C)c2c(c1C=O)Oc1c(c(C)c(O)c3c1C(O)OC3=O)OC2=O (stereo unspecified)	0	0	0	0	0	57	16
O=S(=O)(NCCN1CCOCC1)c1ccc(F)c(Cl)c1	0	0	0	0	0	0	-
O=c1c(-c2ccc(Cl)cc2)c[nH]n1-c1ccccc1	0	0	0	0	0	17.9	0
CC(C)(C)c1ccc(C(=O)Nc2cccc3ncccc23)cc1	0	0	0	0	0	44.2	44.5
COCCCn1c(=NC(=O)c2ccncc2)c(C#N)cc2c(=O)n3cccc(C)c3nc21	0	0	0	0	0	37.9	21.8
CSc1ccc(S(=O)(=O)N2CCN(Cc3ccc4c(c3)OCO4)CC2)cc1	0	0	0	0	0	0	-
Cc1ccc(N2CCN(c3ccc(NCc4nc5ccccc5n4C)cc3)CC2)cc1	0	0	0	0	0	45	0
O=C1CC[C@H](OCc2ccccc2)CCN1[C@H](CSc1ccccc1)Cc1ccccc1	0	0	0	0	0	0	-
CN=c1scc(-c2cccs2)n1/N=C/c1ccc(O)c(O)c1O	0	0	0	0	0	28.2	0
OCCN1CCN(CC(O)COCCOc2ccc(Br)cc2)CC1 (stereo unspecified)	0	0	0	0	0	69	0
CN(C)c1cccc(C(=O)NCc2ccccc2Cl)c1	0	0	0	0	0	68.1	0
C/C(=N\OCC(=O)Nc1ccccc1Br)c1cccs1	0	0	0	0	0	0	-
Cc1ccc(-c2nnc(Oc3ccc(NC(=O)c4ccccc4)cc3)c3ccccc23)cc1	0	0	0	-	0	0	-
COc1cc(/C=C2/C(C)=C(C#N)c3nc(N)c(C#N)c(C)c32)ccc1OCC(=O)O	0	-	0	0	-	-	-
Cc1cc(C=C2C(=O)c3ccccc3C2=O)c(C)n1-c1ccc(Cl)cc1	0	0	0	-	0	0	-
CCCCS(=O)(=O)Nc1ccc(N2CCOCC2)c(S(=O)(=O)N2CCOCC2)c1	0	0	0	0	0	19.2	0
CC1CC2CCCC(O)=C2C(=O)O1 (stereo unspecified)	0	0	0	-	0	0	-
O=C(N/N=C/c1c[nH]c2ccccc12)c1ccc(Br)cc1	0	0	0	0	0	0	-
O=C(c1ccccc1C(=O)N1CCN(c2ccccc2)CC1)N1CCN(c2ccccc2)CC1	0	32	0	0	0	34	17
CCCc1nn(C)c(C(=O)Nc2cccc(Cl)c2)c1Cl	0	0	0	0	0	30	0
COc1ccc2nc(NC(=O)C3CC(=O)N(c4ccccc4)C3)sc2c1 (stereo unspecified)	0	0	0	0	0	0	-
COc1cc2[nH]c(=O)n(C3CCCCC3)c(=O)c2cc1OC	0	0	0	0	0	0	-
CC(=O)c1c(C)[nH]c(C(=O)CSc2nnc(-c3ccccc3)n2Cc2ccc3c(c2)OCO3)c1C	0	0	0	0	0	18	0
Cc1cc2cc(CNS(=O)(=O)c3ccccc3)ccc2n1C	0	0	0	0	0	31	20
CN1CCN(c2ccccc2NC(=O)c2ccc3c(c2)OCCO3)CC1	0	0	0	0	0	16	0
O=C1C2=C(SCCS2)C(=O)N1CCCO	0	0	0	0	0	40.9	55.1
O=S(=O)(NCCN1CCOCC1)c1ccc(Cl)c(Cl)c1	0	0	0	0	0	16.4	0
